Experimental data taken from PubChem BioAssay (NCATS).

Test: qHTS profiling of the MIPE4 collection as inhibitors of Plasmodium falciparum (DD2) proliferation (Rep 2) (AID 743346)
Conditions: P. falciparum Dd2 in erythrocytes, SYBR Green DNA, 72 h; at 28.5 µM unless noted
From the text: Plasmodium falciparum is a virulent malarial parasite that kills 1-2 million people worldwide each year. Transmitted by mosquitoes, the sporozoite form of the parasite enters the blood stream to infect hepatocytes, where they become merozoites that infect red blood cells (erythrocytes). Within erythrocytes, merozoites begin a […] cycle of growth and division, after which the parasite is released to infect new red blood cells. Gametocytes, which form within erythrocytes as well, circulate in the bloodstream and are ingested by the mosquito, thereby completing the life cycle. To profile malarial isolates for differential chemical responses and to identify inhibitors of malarial growth, an assay that measures P. falciparum growth and replication within erythrocytes was employed. This assay uses a DNA binding fluorescent dye (SYBR Green) to detect parasite DNA following cell lysis. Because mature erythrocytes lack DNA, only Plasmodium-derived DNA is detected.
The SYBR Green viability assay was adapted from a method described previously (Plouffe et al., 2008). For screening 3 ul culture medium was dispensed into 1536 well black clear bottom plates (Aurora Biotechnologies) using a Multidrop Combi (Thermo Fisher Scientific Inc.), 23 nL compounds in DMSO were added by a pin tool (Kalypsys), and 5 ul of erythrocytes infected with P. falciparum (0.3% parasitemia, 2.5% hematocrit final concentration) were added. The plates were incubated at 37 C in a humidified incubator in 5% CO2 for 72 h, and 2 ul lysis buffer (20 mM Tris HCl, 10 mM EDTA, 0.16% saponin, 1.6% triton X, 10X SYBR Green I supplied as 10,000X […] by Invitrogen) was added to each well. The plates were mixed for 25 sec with gentle shaking and incubated overnight at room temperature in the dark. The following morning, fluorescence intensity at 485(14) nm excitation and 535(25) nm emission wavelengths was measured on an EnVision (Perkin Elmer) plate reader. Plate reads were normalized relative to the control inhibitor (0.29 uM artemisinin) and vehicle (DMSO) wells present on each plate and then corrected by an algorithm using vehicle-only control plates at the beginning and end of the compound plate stack.

| SMILES | parasite growth, % of control (lower = inhibition) |
| --- | --- |
| CNC(=O)c1ccc2cc(C3(O)CCn4cncc43)ccc2c1 (stereo not given) | 74.8% |
| CON=C(C(=O)N[C@@H]1C(=O)N2C(C(=O)OCOC(=O)C(C)(C)C)=C(C=Cc3scnc3C)CS[C@H]12)c1csc(N)n1 | 73% |
| Cc1cccc(Nc2nc(-c3ccncc3)cs2)c1 | 42.6% |
| CC=C(C)C(=O)O[C@H]1C(C)=C[C@]23C(=O)[C@@H](C=C(CO)[C@@H](O)[C@]12O)[C@H]1[C@@H](C[C@H]3C)C1(C)C | 28.1% |
| CCOc1ccc(Nc2nc(-c3c(C)nc4ccccn34)cs2)cc1 | 15.8% |
| NC(=O)c1ccc2nc(-c3ccc(Oc4ccc(Cl)cc4)cc3)[nH]c2c1 | 61.3% |
| O=C(Nc1cccc(Br)c1)c1cccc(S(=O)(=O)N2CCCCCC2)c1 | 72.2% |
| Cc1ccccc1C(C(=O)NC1CCCCC1)N(C(=O)Cn1ccnc1C)c1cccc(F)c1 (stereo not given) | 25.9% |
| O=C(OCC#CCSc1nnc(-c2cccc3ccccc23)o1)c1cc2ccccc2s1 | 64.2% |
| CC(C)(C)OC(=O)N[C@H]1CCCCCC=C[C@@H]2C[C@@]2(C(=O)NS(=O)(=O)C2CC2)NC(=O)[C@@H]2C[C@@H](OC(=O)N3Cc4cccc(F)c4C3)CN2C1=O | 10.1% |
| CO[C@H]1C[C@@H]2CC[C@@H](C)[C@@](O)(O2)C(=O)C(=O)N2CCCC[C@@H]2C(=O)O[C@H]([C@H](C)C[C@@H]2CC[C@H](OP(C)(C)=O)[C@H](OC)C2)CC(=O)[C@H](C)C=C(C)[C@@H](O)[C@@H](OC)C(=O)[C@H](C)C[C@H](C)C=CC=CC=C1C | 9.19% |
| Oc1ccc(C2CCN(c3ccnc4ccccc34)CC2)cc1O | 11.6% |
| O=c1[nH]cnc2c1ncn2[C@H]1CC[C@@H](CO)O1 | 101% |
| COC[C@@H](c1ccc(C(F)(F)F)cc1)N1CCN(C2(C)CCN(C(=O)c3c(C)ncnc3C)CC2)C[C@H]1C | 21.5% |
| O=C(Nc1ccccc1-c1cn2c(CN3CCNCC3)csc2n1)c1cnc2ccccc2n1 | 12.5% |
| O=c1cc(-c2ccccc2)oc2cc(O)cc(O)c12 | 49.8% |
| CO[C@H]1C(=O)[C@]2(C)[C@@H](OC)C[C@H]3OC[C@@]3(OC(C)=O)[C@H]2[C@H](OC(=O)c2ccccc2)[C@]2(O)C[C@H](OC(=O)[C@H](O)[C@@H](NC(=O)OC(C)(C)C)c3ccccc3)C(C)=C1C2(C)C | 21.2% |
| COc1ccc(C2CC(c3ccccc3)=NN2c2ccc(S(N)(=O)=O)cc2)cc1 (stereo not given) | 46.5% |
| Cc1c(NC(=O)c2ccc(C(C)(C)C)cc2)cccc1-c1cn(C)c(=O)c(Nc2ccc(C(=O)N3CCOCC3)cc2)n1 | 10.1% |
| O=C1NC(=O)C(=Cc2cccc(C(F)(F)F)c2)S1 | 76.4% |

| SMILES | parasite growth, % of control (lower = inhibition) |
| --- | --- |
| CC(C)[C@H](CO)Nc1nc(Nc2ccc(C(=O)O)c(Cl)c2)c2ncn(C(C)C)c2n1 | 29.5% |
| COc1ccc(-c2coc3cc(O)cc(O)c3c2=O)cc1 | 46.3% |
| O=C1c2ccccc2-[n+]2ccc3c([nH]c4ccccc43)c21 | 16.6% |
| O=C(O)C=Cc1ccc(O)c(O)c1 | 22.8% |
| Cc1ccc(/C=N/NC(=O)c2ccccc2Oc2ccccc2)o1 | 120% |
| CC(C)(C)c1cc(C(=O)O)c(NC(=O)Nc2ccc3[nH]ncc3c2)s1 | 81.5% |
| CO[C@H]1C[C@@H]2CC[C@@H](C)[C@@](O)(O2)C(=O)C(=O)N2CCCC[C@@H]2C(=O)O[C@H]([C@H](C)C[C@@H]2CC[C@H](OCCO)[C@H](OC)C2)CC(=O)[C@H](C)C=C(C)[C@@H](O)[C@@H](OC)C(=O)[C@H](C)C[C@H](C)C=CC=CC=C1C | 8.53% |
| CN(C)Cc1ccc(-c2nc3cccc4c3n2CCNC4=O)cc1 | 73.5% |
| CN(C)CCC=C1c2ccccc2COc2ccc(CC(=O)O)cc21 | 121% |
| CN(C[C@@H]1COCCO1)S(=O)(=O)Nc1ccc2ccc3ncc(-c4cnn(C)c4)cc3c(=O)c2c1 | 21.5% |
| O=C(NC1CCOCC1)c1ccc(-c2cc(-c3cn[nH]c3-c3ccccn3)ccn2)cc1 | 40.9% |
| C[C@@H](O)[C@H]1C(=O)N2C(C(=O)O)=C(S[C@@H]3CN[C@H](C(=O)N(C)C)C3)[C@H](C)[C@H]12 | 118% [at 9.64 µM] |
| COc1cc(N2CCC(N3CCN(C)CC3)CC2)ccc1Nc1ncnc(Nc2ccccc2S(=O)(=O)C(C)C)n1 | 8.07% |
| CC(=NNC(=S)N1CCC1)c1ccccn1 | 10.5% |
| O=C(NOCC(O)CO)c1cc(Br)c(F)c(F)c1Nc1ccc(I)cc1F (stereo not given) | 100% |
| CC1(C)O[C@H]2C[C@@H]3[C@H]4CCC5=CC(=O)C=C[C@]5(C)[C@@]4(F)[C@@H](O)C[C@]3(C)[C@]2(C(=O)CO)O1 | 65.2% |
| CC(C)(C)COc1ccc(-n2cc(C(=O)O)cn2)cc1C#N | 76.9% |
| COc1ccc(-c2nc(N3CCOCC3)c3sc(CN(C)c4ncc(C(=O)NO)cn4)cc3n2)cn1 | 8.46% |
| COc1cccc([C@@H](C)NCCCc2ccccc2Cl)c1 | 13.3% |
| COc1cc(Nc2ncc(F)c(Nc3ccc4c(n3)NC(=O)C(C)(C)O4)n2)cc(OC)c1OC | 6.47% |
